Results filed as inconclusive are left out. A call without a number means that no potency is given here. The source made the active and inactive calls. Unless noted, calls come from the whole dose curve; as a rule, active = well fitted curve in the direction sought with a large enough effect in the repeat runs; inconclusive = weak or mixed curves; inactive = no such curve, though single readings can be large; an effect the other way counts as inactive or inconclusive.

The nature of one assay: qHTS assay to identify small molecule antagonists of the TGF-beta/Smad signaling pathway - cell viability counter screen (AID 1346824). Note: nearly all actives have a fitted effect of over 50% in size. Note: potency is the fitted concentration of half-maximal effect. The note with it: SBE-bla HEK293T viability, CellTiter-Glo luminescence; series mostly up to 76.8 µM. The procedure, abridged:
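Cytotoxicity counter-screen run in the same wells as the beta-lactamase Smad reporter read: CellTiter-Glo luminescence after 30 min at room temperature. HEK 293T SBE-bla cells had 5 hr compound exposure at 37 C with TGF-beta1 (0.25 ng/mL stock).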
(qHTS replaces the single test concentration by a dilution series.)
For the compound `CCC[CH2][Sn]([CH2]CCC)([CH2]CCC)[CH2]CCC`, the Potency is 38.9 µM (active).
On to `C#CCC1=C(C)C(OC(=O)C2C(C=C(C)C)C2(C)C)CC1=O` (stereo unspecified), for which the Potency result was “inactive”.
Still for that read-out and setting: as for `CN1CCc2cc3c(cc2C1O)OCO3` (stereo unspecified), the entry is “inactive”; as for `CCCCC(CC)COC(=O)c1ccccc1C(=O)OCC(CC)CCCC` (stereo unspecified), “inactive”; as for `C[C@]12Cc3cn[nH]c3C[C@@H]1CC[C@@H]1[C@@H]2CC[C@@]2(C)[C@H]1CC[C@]2(C)O`, “inactive”.
Same read-out and setting: as for `N#CCCl`, the entry is “inactive”; as for `BrCC(Br)(Br)Br`, “inactive”.
Still for that read-out and setting: under `COP(=S)(OC)Oc1ccc([N+](=O)[O-])c(C)c1` stands “inactive”; under `CSSC`, “inactive”.
With `[Cl-].[Cl-].[Cl-].[Yb+3]`, the Potency result was “inactive”.
The same measure, in the same setting: as for `CC1(C)[C@H](/C=C2\CCSC2=O)[C@@H]1C(=O)OCc1coc(Cc2ccccc2)c1`, the entry is “inactive”.

A further assay in a line: qHTS assay to identify small molecule agonists of the TGF-beta/Smad signaling pathway - cell viability counter screen (AID 1346829). Note: nearly all actives have a fitted effect of over 45% in size. Note: potency is the fitted concentration of half-maximal effect. To be noted: SBE-bla HEK293T viability, CellTiter-Glo luminescence, 5 h; series mostly up to 76.8 µM. The procedure, abridged: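 Luminescence from CellTiter-Glo, read after a 30 min room-temperature incubation, gives cell viability of SBE-bla HEK 293T cells treated 5 hr with compounds at 37 C.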
As to `CCCCC(CC)COC(=O)OOC(C)(C)C` (stereo unspecified), the Potency entry is “inactive”.
On the same count and under the same terms, under `CNC(=O)O/N=C(\C)C(C)S(C)(=O)=O` (stereo unspecified) stands “inactive”; under `CCO/N=C(\CC)C1=C(O)CC(c2c(C)cc(C)cc2C)CC1=O` (stereo unspecified), “inactive”; under `O=c1[nH]c2cc(Cl)ccc2n1C1CCNCC1`, “inactive”.
`CCOP(=O)(OCC)Oc1nc(Cl)c(Cl)cc1Cl`: the Potency entry was “inactive”.
Turning to `CN(C)CCc1c[nH]c2ccccc12`, the Potency entry is “inactive”.
`O.O.O.O=C([O-])[C@H]([O-])[C@@H]([O-])C(=O)[O-].O=C([O-])[C@H]([O-])[C@@H]([O-])C(=O)[O-].[K+].[K+].[Sb+3].[Sb+3]`: the Potency result was “inactive”.
Consider `O=c1[nH]c(Cl)c(Cl)cc1Cl`, for which the Potency entry is “inactive”.
Still for that read-out and setting: under `[C-]1=CC=CC1.[Cl][Zr+2][Cl].c1cc[cH-]c1` stands “inactive”; under `Clc1ccc(C2(Cn3cncn3)OCCO2)c(Cl)c1`, “inactive”.
Regarding `CCC(OC(C)=O)C(CC(C)NC)(c1ccccc1)c1ccccc1` (stereo unspecified), the Potency result is “inactive”.
In the case of `CCC[CH2][Sn]([CH2]CCC)([CH2]CCC)[O][Sn]([CH2]CCC)([CH2]CCC)[CH2]CCC`, the Potency was 1.51 µM (active).
Still for that read-out and setting: under `CCOP(=S)(OCC)Oc1cc(C)nc(N(CC)CC)n1` stands “inactive”; under `Nc1c(Cl)c(Cl)c(Cl)c(Cl)c1Cl`, “inactive”.
Turning to `C1=CCC=C1`, the Potency entry was “inactive”.
On to `Nc1ccccc1-c1ccccc1`, for which the Potency result is “inactive”.
Still for that read-out and setting: under `CCOP(=S)(NC(C)C)Oc1ccccc1C(=O)OC(C)C` (stereo unspecified) stands “inactive”.
Still for that read-out and setting: under `Cc1c([N+](=O)[O-])c(C)c([N+](=O)[O-])c(C(C)(C)C)c1[N+](=O)[O-]` stands “inactive”; under `ClC1=C(Cl)[C@]2(Cl)[C@@H]3[C@H]4C[C@H]([C@@H]5O[C@H]45)[C@@H]3[C@@]1(Cl)C2(Cl)Cl`, “inactive”.
The same measure, in the same setting: under `CC(C)Br` stands “inactive”; under `C#CCC1=C(C)C(OC(=O)C2C(C=C(C)C)C2(C)C)CC1=O` (stereo unspecified), “inactive”.
In the case of `CCCCC(CC)COC(=O)c1ccccc1C(=O)OCC(CC)CCCC` (stereo unspecified), the Potency result is “inactive”.
With `CCN(CC)Cc1nccn1-c1ccc([N+](=O)[O-])cc1C(=O)c1ccccc1Cl`, the Potency result is “inactive”.
On the same count and under the same terms, as for `N#CCCl`, the entry is “inactive”; as for `BrCC(Br)(Br)Br`, “inactive”; as for `CSSC`, “inactive”.
Still for that read-out and setting: as for `O=C(NC(=O)c1ccccc1Cl)Nc1ccc(OC(F)(F)F)cc1`, the entry is “inactive”; as for `[Cl-].[Cl-].[Cl-].[Yb+3]`, “inactive”; as for `CC1(C)[C@H](/C=C2\CCSC2=O)[C@@H]1C(=O)OCc1coc(Cc2ccccc2)c1`, “inactive”.

A further assay in a line: qHTS assay to identify small molecule agonists of the TGF-beta/Smad signaling pathway (AID 1346859; active = well fitted activation curve with a large enough effect in the signal ratio in the repeat runs, not every such curve was filed as active; the % refers to the signal ratio). The note with it: SBE-bla HEK293T, TGF-beta/Smad beta-lactamase reporter, 5 h; series mostly up to 76.8 µM. Put shortly: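 Smad-responsive beta-lactamase reporter cells (HEK 293T) received compounds from DMSO stocks after overnight attachment, were incubated 5 hr, then treated 2 hr with FRET substrate before dual-emission fluorescence measurement (405 nm excitation).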
On to `CCCCC(CC)COC(=O)OOC(C)(C)C` (stereo unspecified), for which the compound was classed as inactive.
`O=C1C2(Cl)C3(Cl)C4(Cl)C(Cl)(Cl)C5(Cl)C3(Cl)C1(Cl)C5(Cl)C24Cl` (stereo unspecified): the result was inactive.
Same read-out and setting: under `CNC(=O)O/N=C(\C)C(C)S(C)(=O)=O` (stereo unspecified) stands “inactive”.
As for `CCO/N=C(\CC)C1=C(O)CC(c2c(C)cc(C)cc2C)CC1=O` (stereo unspecified), the compound was called inactive.
As to `O=c1[nH]c2cc(Cl)ccc2n1C1CCNCC1`, the compound was called inactive.
Turning to `CC(=O)[O-].CC(=O)[O-].[Co+2]`, the call was inactive.
On the same count and under the same terms, under `CCOP(=O)(OCC)Oc1nc(Cl)c(Cl)cc1Cl` stands “inactive”.
Still for that read-out and setting: as for `Cc1cc(C2CC2)nc(Nc2ccccc2)n1`, the entry is “inactive”; as for `CN(C)CCc1c[nH]c2ccccc12`, “inactive”; as for `O.O.O.O=C([O-])[C@H]([O-])[C@@H]([O-])C(=O)[O-].O=C([O-])[C@H]([O-])[C@@H]([O-])C(=O)[O-].[K+].[K+].[Sb+3].[Sb+3]`, “inactive”.
Take `[C-]1=CC=CC1.[Cl][Zr+2][Cl].c1cc[cH-]c1`: the compound was called inactive.
Still for that read-out and setting: as for `Clc1ccc(C2(Cn3cncn3)OCCO2)c(Cl)c1`, the entry is “inactive”; as for `CCC(OC(C)=O)C(CC(C)NC)(c1ccccc1)c1ccccc1` (stereo unspecified), “inactive”; as for `CCOP(=S)(OCC)Oc1cc(C)nc(N(CC)CC)n1`, “inactive”.
Same read-out and setting: under `Nc1c(Cl)c(Cl)c(Cl)c(Cl)c1Cl` stands “inactive”.
`C1=CCC=C1`: the outcome was inactive.
With `Nc1ccccc1-c1ccccc1`, the compound was classed as inactive.
Take `Cc1c([N+](=O)[O-])c(C)c([N+](=O)[O-])c(C(C)(C)C)c1[N+](=O)[O-]`: the compound was called inactive.
For the compound `ClC1=C(Cl)[C@]2(Cl)[C@@H]3[C@H]4C[C@H]([C@@H]5O[C@H]45)[C@@H]3[C@@]1(Cl)C2(Cl)Cl`, the compound was called inactive.
Take `CC(C)Br`: the compound was classed as inactive.
On the same count and under the same terms, as for `C#CCC1=C(C)C(OC(=O)C2C(C=C(C)C)C2(C)C)CC1=O` (stereo unspecified), the entry is “inactive”; as for `N#Cc1ccc(N(CC(N)=O)CC(F)(F)F)cc1C(F)(F)F`, “inactive”.
Still for that read-out and setting: as for `CCN(CC)Cc1nccn1-c1ccc([N+](=O)[O-])cc1C(=O)c1ccccc1Cl`, the entry is “inactive”; as for `C[C@]12Cc3cn[nH]c3C[C@@H]1CC[C@@H]1[C@@H]2CC[C@@]2(C)[C@H]1CC[C@]2(C)O`, “inactive”.
Regarding `N#CCCl`, the compound was classed as inactive.
In the case of `BrCC(Br)(Br)Br`, the compound was classed as inactive.
On the same count and under the same terms, under `COP(=S)(OC)Oc1ccc([N+](=O)[O-])c(C)c1` stands “inactive”; under `CSSC`, “inactive”; under `O=C(NC(=O)c1ccccc1Cl)Nc1ccc(OC(F)(F)F)cc1`, “inactive”.
Same read-out and setting: under `[Cl-].[Cl-].[Cl-].[Yb+3]` stands “inactive”; under `CC1(C)[C@H](/C=C2\CCSC2=O)[C@@H]1C(=O)OCc1coc(Cc2ccccc2)c1`, “inactive”.

Source of the values: PubChem BioAssay (Tox21).
